According to PubChem BioAssay (NCI):
This is part of a sample that, as a whole, favours compounds with a hit. Of some 83,000 tested, about 20% had one in any assay.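 Cells were grown in 96-well plates and exposed to the test compound at a single concentration for 48 hours; results are reported as percent growth, with values below 10 considered active.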 Unmarked numbers belong to inactive results. Calls of active or inactive are those of the source.

Key:
Assay in all cases: NCI-60 one-dose screen, 48 h (100 = growth as untreated, 0 = no growth, -100 = all killed)
[1] = test system: SK-MEL-2 melanoma; details: 10 µM unless noted
[2] = test system: EKVX NSCLC; details: 10 µM unless noted
[3] = test system: SN12C renal; details: 10 µM unless noted
[4] = test system: UO-31 renal; details: 10 µM unless noted
[5] = test system: TK-10 renal; details: 10 µM unless noted
[6] = test system: ACHN renal; details: 10 µM unless noted
[7] = test system: CAKI-1 renal; details: 10 µM
[8] = test system: A498 renal; details: 10 µM unless noted
[9] = test system: CCRF-CEM leukemia; details: 10 µM unless noted
[10] = test system: MOLT-4 leukemia; details: 10 µM unless noted
[11] = test system: SR leukemia; details: 10 µM unless noted
[12] = test system: RPMI-8226 leukemia; details: 10 µM unless noted
[13] = test system: OVCAR-8 ovarian; details: 10 µM unless noted
[14] = test system: OVCAR-5 ovarian; details: 10 µM unless noted
[15] = test system: OVCAR-4 ovarian; details: 10 µM unless noted
[16] = test system: SK-OV-3 ovarian; details: 10 µM unless noted
[17] = test system: IGROV1 ovarian; details: 10 µM unless noted
[18] = test system: OVCAR-3 ovarian; details: 10 µM unless noted
[19] = test system: HS 578T breast; details: 10 µM unless noted
[20] = test system: NCI/ADR-RES ovarian; details: 10 µM unless noted

| SMILES | growth [1] [%] | growth [2] [%] | growth [3] [%] | growth [4] | growth [5] [%] | growth [6] [%] | growth [7] [%] | growth [8] [%] | growth [9] [%] | growth [10] | growth [11] | growth [12] [%] | growth [13] [%] | growth [14] [%] | growth [15] [%] | growth [16] [%] | growth [17] [%] | growth [18] [%] | growth [19] | growth [20] [%] |
| --- | --- | --- | --- | --- | --- | --- | --- | --- | --- | --- | --- | --- | --- | --- | --- | --- | --- | --- | --- | --- |
| Oc1ccc(CSc2nnc(-c3cnccn3)n2-c2ccccc2)c2cccnc12 | 42.6 | 44 | 24.5 | 10.7% | 37.7 | 15.4 | 16.7 | 10.9 | 16.7 | 21.3% | 42.1% | 29.1 | 23.1 | 50.3 | 16.5 | 21.1 | 16.3 | 14.8 | 29.4% | 10.9 |
| O=C1[C@H]2Cc3c([nH]c4ccccc34)[C@H](c3ccc(Cl)cc3)N2C(=O)CN1C1CCN(Cc2c(Cl)cccc2Cl)CC1 | 106 | 74.5 | 59.9 | 48.4% | 101 | 72.9 | 41.9 | 101 | 53.4 | 44% | 22.2% | 50.3 | 84.5 | 89.2 | 69.9 | 98.5 | 39 | 76.8 | 75.6% | 77.6 |
| CCCC(=O)NC(c1cccnc1)c1cc(C(C)=O)c2cccnc2c1O (stereo not given) | 62.8 | 22.3 | 43.9 | 13.6% | 39.1 | 14.5 | 20.5 | 56.6 | 20.8 | 25.1% | 52.5% | 38.2 | 21.7 | 40 | 19.6 | 31.9 | 36.7 | 17.1 | 69.6% | 30.4 |
| O=C(O)c1ccc(-n2cc(CNc3ccc(Cl)cc3)c(-c3ccc(F)cc3)n2)cc1 | 99.1 | 81.1 | 99 | 80.5% | 119 | 78.9 | 83.8 | 88.6 | 91.8 | 85.4% | 121% | 80.2 | 92.4 | 106 | 101 | 110 | 102 | 105 | 100% | 102 |
| Oc1ccc(CSc2nnc(-c3ccc(Br)cc3)n2-c2ccccc2)c2cccnc12 | 39.4 | 43.1 | 35 | 8.19% (active) | 36.5 | 27 | 36.7 | 63.8 | 22.9 | 32.3% | 37.7% | 13.7 | 23.4 | 54.4 | 35.7 | 23.3 | 18.9 | 41.5 | 13% | 12.2 |
| COc1ccc([C@H]2c3[nH]c4ccccc4c3C[C@@H]3C(=O)N(C4CCN(Cc5ccccc5)CC4)CC(=O)N23)c(OC)c1 | 103 | 64.5 | 75.6 | 42.6% | 103 | 76 | 56.4 | 93.8 | 61.8 | 45.1% | 29.9% | 52.9 | 88.7 | 90 | 82.7 | 93 | 50.6 | 80.4 | 82.3% | 68.3 |
| Cc1ccc(NC(=O)c2cccc(CN3CCN(C)CC3)c2)cc1Oc1ccc(-c2[nH]nc3ncnc(N)c23)cc1 | 73.8 | 97.5 | 80 | 93.3% | 93.5 | 92.6 | 59.3 | 89.2 | 47 | 0.353% (active) | 6.56% (active) | 48.7 | 83.1 | 80.8 | 81.9 | 78.8 | 63.3 | 79.6 | 64.2% | 101 |
| COc1ccc(N)cc1C(=O)Nc1cccc(-c2cc(=O)c3c(OC)c(OC)c(OC)cc3o2)c1 | 89.1 | 84.8 | 49.7 | 29.4% | 81.5 | 52.3 | 43.1 | 63.1 | 34 | 48.2% | 40.9% | 35.4 | 56.4 | 94.8 | 81.5 | 119 | 51.3 | 65.5 | 58.3% | 60.7 |
| O=C(O)c1ccc(-n2cc(CNc3ccc(F)cc3)c(-c3ccc(C(F)(F)F)cc3)n2)cc1 | 110 | 74.4 | 94.4 | 67.2% | 110 | 76.6 | 76.2 | 90.3 | 81.9 | 81% | 109% | 86.5 | 71.8 | 106 | 86.8 | 95.2 | 95 | 84.1 | 88.8% | 87 |
| Cn1c(SC(C(=O)Nc2ccc(F)cc2)c2ccccc2)nc2ccccc2c1=O (stereo not given) | 104 | 100 | 99.1 | 88.1% | 99.1 | 109 | 99.3 | 98.8 | 102 | 101% | 96.9% | 98.4 | 99.7 | 111 | 102 | 109 | 102 | 114 | 98.8% | 109 |
| O=C(c1cccc(F)c1)n1ccc2cc(NC(=S)Nc3cccnc3)ccc21 | 102 | 105 | 95.9 | 83.3% | 94.8 | 103 | 97 | 92.4 | 83.1 | 84.9% | 81.6% | 99.3 | 102 | 101 | 103 | 105 | 97.4 | 107 | 94.4% | 105 |
| O=C1[C@@H]2Cc3c([nH]c4ccccc34)[C@H](c3c(Cl)cccc3Cl)N2C(=O)CN1C1CCN(Cc2c(F)cccc2F)CC1 | 110 | 60.6 | 50.6 | 74.9% | 106 | 81.6 | 78.6 | 103 | 65.5 | 58.8% | 35.4% | 67.9 | 79.3 | 92.4 | 76.3 | 96.8 | 59.5 | 113 | 44.7% | 85.3 |
| C#CCOc1ccccc1C(Nc1ccccc1)c1nnnn1C1CCCCC1 (stereo not given) | 110 | 95.9 | 104 | 78.5% | 106 | 93.9 | 59.6 | 104 | 92.7 | 88.3% | 98.1% | 89.7 | 101 | 91.9 | 94.5 | 101 | 89.6 | 109 | 95.2% | 96.1 |
| Oc1ccccc1-c1nnc(SCc2ccc(O)c3ncccc23)o1 | 34.1 | 53.1 | 18.5 | 14.7% | 43.9 | 25.4 | 25.3 | 81.7 | 28.1 | 36.3% | 43.3% | 13.5 | 26.4 | 68.4 | 35.9 | 19.5 | 53 | 29.7 | 6.2% (active) | 49 |
